In PubChem BioAssay (NCI) one finds growth data, which are given here for twelve compounds.

The panel holds about 83,000 compounds, 20% with a hit somewhere; the sample as a whole holds those more often.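 Interpretation: 100, growth as untreated; towards 0, rising growth inhibition; 0, no net growth; 0 to -100, cell death. Compounds scoring below 10 were considered active.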 Values without a mark were called inactive. Activity calls are given as the source filed them.

The subject of this assay is HL-60(TB) leukemia. Nature of the assay: NCI-60 one-dose screen, 48 h (100 = growth as untreated, 0 = no growth, -100 = all killed). The note with it: 10 µM unless noted.
`COc1cnc2c(c1)C(=O)c1c-2n(CCCNC2=NCCS2)c(=O)c2cc(F)ccc12`: the growth was -45.5% (active).

Regarding `CCN(CC)CCCCCCNc1cc(OC)c(Cl)c2cccnc12`, the growth was 119%.

For the compound `O=C(CCCCCCSc1nc(-c2ccccc2)cc(-c2ccc(Cl)cc2)n1)NO`, the growth was -37.5% (active).

On to `CN(Cc1ccccc1)c1nc(Cl)c(C2CC(c3ccccc3)=NN2c2ccccc2)s1` (configuration not stated), for which the growth was 100%.

For `CCOC(=O)CC(=O)c1c(C)cc(C)cc1C`, the growth is 90.8%.

As for `C/C(=C\CCc1ccoc1)CC/C=C(\C)CCCN1CCSCC1`, the growth is 73.9%.

Take `CC(=O)N1C/C(=C/c2ccc(Cl)cc2)C(=O)/C(=C/c2ccc(Cl)cc2)C1`: the growth was 4.97% (active).

As to `N#C/C(=C/c1ccc(O)c([N+](=O)[O-])c1)c1nc(-c2ccc([N+](=O)[O-])cc2)cs1`, the growth is 26.5%.

In the case of `CC1=CC(=O)N(c2cccc3c(N4C(=O)C=C(C)C4=O)cccc23)C1=O`, the growth is -1.53% (active).

Consider `O=[N+]([O-])c1ccccc1/C=N\NC(=S)N/N=C/c1ccccc1[N+](=O)[O-]`, for which the growth was 9.57% (active).

In the case of `C(=N\Nc1ccccn1)/c1ccccn1`, the growth is 12.3%.

For `CON=C1C[C@]2(C[C@@H]3C[C@@H](C/C=C(\C)C[C@@H](C)/C=C/C=C4\CO[C@@H]5[C@H](O)C(C)=C[C@@H](C(=O)O3)[C@]45O)O2)O[C@H](/C(C)=C/C(C)C)[C@H]1C`, the growth was -43.6% (active).
